D1 allo mod – allosteric modulators of human D1 dopamine receptor; P21728; HEK293 D1, CRE-luciferase, dopamine EC30 potentiation; actives deviate in either direction; B-score at 10 µM; 5.9% of 58,000 active;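 active = luminescence count or its row- and column-corrected plate score outside the 99.7% band of the plate's sample wells, on either side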
DAT uptake mod – changed human dopamine transporter uptake under cocaine IC80 | Q01959 | 1.3% of 110,000 active | B-score at 10 µM | LLC-PK1 hDAT cells, [14C]-dopamine uptake with cocaine IC80; actives deviate in either direction | AID 449768;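 active = Z score or B-score, a plate-position-corrected score, falls beyond the plate's 99.7% confidence bounds, in either direction; inactive = both scores lie inside the 99.7% bounds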;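 also: scored against the spread of the other compound wells on the same plate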
CYP2C19 activ – cytochrome P450 2C19 (human) activation; AID 1025; 96,000 tested, under 10 active; activation factor at 5 µM; recombinant CYP2C19, luciferin-H EGE luminescence; hits give high values; 0 = fully inhibited enzyme, 1 = untreated enzyme;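 active = activation factor of at least 2 at 5 µM in the primary screen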;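 also: 0 = wells with 2.5 mM tranylcypromine and 1 = vehicle-only wells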
Target sequence (P33261 whole entry, looked up): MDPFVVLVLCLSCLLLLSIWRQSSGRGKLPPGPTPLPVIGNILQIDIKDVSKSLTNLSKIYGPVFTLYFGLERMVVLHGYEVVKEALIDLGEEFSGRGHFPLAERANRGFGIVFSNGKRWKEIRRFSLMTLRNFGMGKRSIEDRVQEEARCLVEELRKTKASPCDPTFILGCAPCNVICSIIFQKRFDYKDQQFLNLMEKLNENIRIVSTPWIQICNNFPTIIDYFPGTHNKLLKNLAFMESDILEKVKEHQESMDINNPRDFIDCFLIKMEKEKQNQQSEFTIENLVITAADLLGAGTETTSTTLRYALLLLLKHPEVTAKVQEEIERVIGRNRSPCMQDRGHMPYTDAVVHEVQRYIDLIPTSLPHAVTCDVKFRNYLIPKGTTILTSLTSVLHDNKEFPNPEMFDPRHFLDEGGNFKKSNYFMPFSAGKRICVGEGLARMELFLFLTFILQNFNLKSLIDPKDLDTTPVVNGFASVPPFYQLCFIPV
CYP2C9 inhib – inhibitors of human CYP2C9 | CYP2C9 Supersomes, luciferin-H conversion, luminescence | inhibition, % at 5 µM | 20% of 96,000 active;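 active = blocking of liver enzyme CYP2C9 beyond about 50% at 5 µM, limit read from the data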
CYP2C9 act – activators of human CYP2C9; recombinant CYP2C9, luciferin-H conversion, luminescence; hits give high values; factor 1 = untreated enzyme, 0 = blocked; activation factor at 5 µM; 1.4% of 96,000 active;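 active = activation factor of 2 or more for CYP2C9 at a 5 µM dose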;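 also: 0 = sulfaphenazole-blocked wells and 1 = vehicle-only wells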
CYP2C19 inh – human CYP2C19 inhibition | P33261 | CYP2C19 Supersomes, luciferin-H EGE luminescence, 30 min | inhibition, % at 5 µM | 21% of 96,000 active | AID 778;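 active = CYP2C19 inhibition above a set limit at 5 µM in the primary screen, cut at about 50% in these data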;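 also: plate controls were negative control wells for no effect and 2.5 mM tranylcypromine positive control for full effect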
D1 mod confirm – confirmation of human D1 dopamine receptor allosteric modulators; shares compounds with D1 allo mod; HEK293 D1 CRE-luciferase, dopamine EC30 potentiation; hits give high values; luminescence at 10 µM; 88% of 2,200 active; AID 642;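 active = luminescence in either of two replicates above the same-plate mean plus 3 SD of the low-dose dopamine control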
D1 no dopamine – D1 (human) signaling in absence of dopamine. shares compounds with D1 allo mod. HEK293 D1 CRE-luciferase, luminescence, no dopamine; hits give high values. luminescence at 10 µM. 0.8% of 1,900 active. AID 646; in the data active = luminescence above about 3900
Isoprot counter – counter-screen for D1 modulators: isoproterenol response in HEK293 cells | shares compounds with D1 allo mod | HEK293 D1 CRE-luciferase, isoproterenol EC30 counter-screen | calls only at 10 µM | 63% of 2,200 active;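 active = luminescence in either replicate above plate mean of wells with a partly effective reference agonist dose plus 3 SD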;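 also: isoproterenol raises cAMP through native beta-adrenoceptor Gs so signal bypasses D1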
Numbers without * were called inactive; i = inactive; nt = no result given; + = active, no number. Rows were chosen to be rich in hits. Some 28% of all compounds tested hit in one or more screens of this group.

SMILES	D1 allo mod	DAT uptake mod	CYP2C19 activ	CYP2C9 inhib	CYP2C9 act	CYP2C19 inh	D1 mod confirm	D1 no dopamine	Isoprot counter
Cc1noc(C)c1C(=O)OCC(=O)Nc1ccccc1Oc1ccccc1	nt	-0.583	0.7	49.6	0.5	34.9	nt	nt	nt
C=CCSC1=C(C#N)C(c2ccccc2C)CC(=O)N1 (stereo unspecified)	4.06	0.0004	0.8	25.0	0.8	24.5	nt	nt	nt
COC/C=C/C1=CC2=CC(=O)C(C)(OC(=O)c3cnc4ccccc4n3)C(=O)C2=CN1c1cccc(C#N)c1 (stereo unspecified)	nt	0.225	nt	nt	nt	nt	nt	nt	nt
O=C(NC1CCCCC1)C(c1ccco1)N(CCc1ccccc1)C(=O)C(F)(F)F (stereo unspecified)	nt	-0.667	nt	nt	nt	nt	nt	nt	nt
CC1Cc2ccccc2N1C(=O)CSc1nc2cc3c(cc2cc1C#N)OCO3 (stereo unspecified)	5.09*	0.945	1	6.3	0.9	-3.2	13756*	1776	+
CCNC(=O)CC1SC(=Nc2ccccc2C)N(C)C1=O (stereo unspecified)	-0.828	-0.0996	nt	nt	nt	nt	nt	nt	nt
CC(=O)Nc1ccc(S(=O)(=O)N(C2=NCC(C)S2)c2ccccc2)cc1 (stereo unspecified)	19.1*	0.501	nt	nt	nt	nt	5700	1632	i
Fc1ccc(-c2csc3nnc(SCc4cccnc4)n23)cc1	17.3*	0.93	0.2	10.2	0.9	83.1*	26500*	1540	+
CCOc1cc(C(=O)CSc2nnc(CNc3ccc(Cl)cc3)o2)ccc1NC(=O)CC	-1.57	-0.022	0.6	30.6	0.7	42.4	nt	nt	nt
c1ccc(-c2csc3nnc(SCc4ccc5c(c4)OCO5)n23)cc1	6.78*	-0.348	0.1	91.8*	0.1	92.2*	16212*	2144	+
CC(=O)Nc1ccc(OCC=C(Cl)Cl)cc1	-0.772	0.418	0.8	18.4	0.8	24.0	nt	nt	nt
Cc1noc(C)c1CSc1nnc2scc(-c3ccc(Cl)cc3)n12	7.78*	-0.0542	0.9	-10.6	1.1	8.4	18508*	1640	+
Cc1ccc(C2CN(C)C3(C(=O)Nc4ccccc43)C23COc2ccccc2C3=O)cc1 (stereo unspecified)	nt	nt	0.6	44.8	0.6	44.4	nt	nt	nt
COc1ccccc1OCc1ccc(C(=O)N(C)C)o1	nt	0.0598	0.8	4.0	1	20.5	nt	nt	nt
Cc1cc(C(F)F)n2ncc(C(=O)NCc3ccccc3C(F)(F)F)c2n1	5.28*	0.123	1.1	-10.8	1.1	-14.7	8576*	nt	+
O=c1oc2ccccc2cc1-c1nc(-c2cccs2)cs1	nt	-0.89	1.1	29.5	0.7	-5.0	nt	nt	nt
O=c1c2ccccc2n(Cc2ccc(Cl)cc2)c(=O)n1Cc1ccco1	8.51*	-0.651	nt	nt	nt	nt	16764*	1488	+
Cc1cc(NC(=O)CN2C(=O)CC(c3ccco3)Sc3ccccc32)no1 (stereo unspecified)	-0.112	0.518	nt	nt	nt	nt	nt	nt	nt
COc1ccccc1N=c1oc2cc(O)ccc2cc1C(=O)NCC1CCCO1 (stereo unspecified)	-0.204	-0.672	0.8	-59.5	1.6	20.9	nt	nt	nt
CCC(=O)Nc1nc2ccc3nc(C)sc3c2s1	0.0398	1.37	0.9	-24.1	1.2	6.6	nt	nt	nt
O=C(Nc1cccnc1)c1ccccc1Oc1ccccc1	6.34*	-0.132	0.4	54.6*	0.5	64.1*	15336*	1584	+
COc1ccc(C(=O)Oc2cccnc2)cc1OC	8.56*	0.0334	1	13.0	0.9	1.8	20932*	1664	+
CCN(CC)CCOC(=O)c1ccc(NC(=O)C2(c3ccccc3)CCCC2)cc1	nt	-0.231	1	3.1	1	-0.3	nt	nt	nt
OC1CCCN(c2c3c(nc4cc(-c5cccc(Cl)c5)nn24)CCC3)C1 (stereo unspecified)	3.35*	1.72	nt	nt	nt	nt	16460*	1624	+
C=CCN1CN(S(=O)(=O)c2cccs2)c2nc3ccccc3nc21	6.04*	-0.971	0.4	17.2	0.8	62.9*	14144*	1432	+
SMILES	D1 allo mod	DAT uptake mod	CYP2C19 activ	CYP2C9 inhib	CYP2C9 act	CYP2C19 inh	D1 mod confirm	D1 no dopamine	Isoprot counter
CN(C)S(=O)(=O)c1ccc2oc(SCC(=O)NCC(F)(F)F)nc2c1	0.253	-0.0262	0.9	11.2	0.9	14.8	nt	nt	nt
CC(=O)NC1Sc2ccccc2N=C1c1ccccc1 (stereo unspecified)	6.13*	0.473	0.6	37.1	0.6	40.5	7472*	nt	i
c1ccc(Cc2nnc3sc(-c4ccc5c(c4)OCCO5)nn23)cc1	6.95*	-0.265	0.4	75.5*	0.2	58.3*	12856*	1704	+
CCOC(=O)c1cc2c(C(F)(F)F)cc(-c3cccnc3)nc2o1	5.3*	-0.021	0.9	16.9	0.8	12.4	6932*	1600	+
Cc1cc(=O)oc2cc(OCC(=O)N3CCc4ccccc4C3)ccc12	0.192	1.67	0.5	24.9	0.8	45.1	nt	nt	nt
CCC(=O)Nc1nc2c(OC)ccc(OC)c2s1	2.94*	-0.156	1.1	2.2	1	-6.8	8516*	1464	i
N#CCCn1c(SCC(=O)N2CCN(S(=O)(=O)c3ccccc3)CC2)nc2ccccc21	0.0799	-0.234	1	10.4	0.9	-4.2	nt	nt	nt
CC(C)Sc1nc2c(c(=O)n1-c1ccc(F)cc1)SCC2	10.7*	-0.0618	1	12.5	0.9	-0.1	23632*	1816	+
Clc1ccc(Cc2nn3c(Cn4nnc5ccccc54)nnc3s2)cc1	5.35*	0.00287	0.5	72.8*	0.3	48.0	9044*	1448	+
O=c1cc(CO)oc(CN2CCN(c3ccccc3)CC2)c1O	3.09*	-0.679	1.1	-11.8	1.1	-5.3	7092	1768	i
O=C1Nc2ccc(S(=O)(=O)N3CCCC3)c3ccc(S(=O)(=O)N4CCCC4)c1c23	5.16*	-0.357	1.1	-6.1	1.1	-7.4	12808*	nt	+
O=C(Nc1nc2n(n1)C(c1ccccc1)C=C(c1ccccc1)N2)c1ccco1 (stereo unspecified)	2.86*	-0.418	0.7	72.9*	0.3	31.4	11140*	1520	+
Cc1cc(C)n(-c2nc(NCc3cccnc3)c3c4c(sc3n2)COC(C)(C)C4)n1	3.01*	1.15	0.6	58.8*	0.4	39.4	14976*	1540	+
CCOCCCNS(=O)(=O)c1ccc2c(c1)CCN2C(C)=O	0.291	-0.114	1.1	-0.6	1	-9.1	nt	nt	nt
O=C(NCc1ccccc1)c1ccc(C(=O)N(C2CCCCC2)C2CCCCC2)cc1	nt	1.68	0.9	16.7	0.8	8.6	nt	nt	nt
CNC(=O)c1[nH]cnc1C(=O)Nc1ccccc1OC	nt	-0.988	nt	nt	nt	nt	nt	nt	nt
CC1(C)CC(=O)C2=C(C1)OC(N)=C(C#N)C2c1cccc(OC(=O)c2ccco2)c1 (stereo unspecified)	6.28*	-0.00945	1.1	75.9*	0.2	-14.7	5824*	1580	i

Screening data as filed in PubChem BioAssay.
